Assay [1] in a line: CCTE_Shafer_MEA_dev_bursting_electrodes_number: CCTE's Neural Network Formation Assay for Number of Bursting Electrodes, Shafer Lab (AID 2284043; active = hit-call score of the fitted dose curve at least 0.9, where 1 is the maximum;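 for AC50: potency is for loss of bursting electrodes relative to DMSO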). The method, boiled down: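 Rat cortical primary neurons, 48-well MEA, 16 electrodes/well; dosing DIV 0–12, re-dosed with full media change DIV 5, 9. Recordings DIV 5/7/9/12, AxIS adaptive spike detector; bursting electrode = ≥1 burst/2 min. AUC across days; loss of signal vs DMSO.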

Assay [2] in a line: CCTE_Shafer_MEA_dev_per_burst_interspike_interval: CCTE's Neural Network Formation Assay for Burst Interspike Interval, Shafer Lab (AID 2284044).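 Note: mean spike spacing inside bursts as AUC over recordings on days 5 7 9 12.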 The method, boiled down: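 Primary rat cortical neurons on 48-well MEA plates, exposed from day 0 through day 12, treatment renewed at DIV 5 and 9. Within-burst interspike interval recorded days 5, 7, 9, 12, well-averaged, summarised as AUC; negative fit versus DMSO.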

Assay [3] is described as follows: CCTE_Shafer_MEA_dev_burst_duration_mean: CCTE's Neural Network Formation Assay for Mean Burst Duration, Shafer Lab (AID 2284045).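 For AC50: curve fitted for loss meaning shorter burst duration than DMSO.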 The method, boiled down:
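Rat cortical cultures, 1.5 x 10^5 cells/well with laminin drop; continuous dosing days 0–12, media plus treatment refreshed DIV 5, 9. AxIS adaptive spike detection; mean single-electrode burst duration, AUC over four recordings, negative direction vs DMSO.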

The nature of assay [4]: CCTE_Shafer_MEA_dev_interburst_interval_mean: CCTE's Neural Network Formation Assay for Mean Interburst Interval, Shafer Lab (AID 2284046).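 Note: well-mean interburst interval of bursting electrodes as AUC over four recording days; curve fitted for decrease in interburst interval relative to DMSO.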 The method, boiled down:
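Developing rat cortical networks on 48-well MEAs receive compound from the day of plating. Burst intervals from each active electrode are averaged per well, and AUC over the recording days is fitted in the negative direction against DMSO.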

Assay [5] can be described thus: CCTE_Shafer_MEA_dev_inter_network_spike_interval_mean: CCTE's Neural Network Formation Assay for Mean Inter-network Spike Interval, Shafer Lab (AID 2284047). In outline:
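Rat cortical cultures, 1.5 x 10^5 cells/well on 48-well MEA plates; continuous exposure days 0–12, medium and compound refreshed DIV 5, 9. Mean time between consecutive network-spike peaks; AUC across DIV 5/7/9/12; DMSO baseline, negative fitting direction.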

The nature of assay [6]: CCTE_Shafer_MEA_dev_network_spike_number: CCTE's Neural Network Formation Assay for Number of Network Spikes, Shafer Lab (AID 2284048).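 For AC50: fit as a loss of signal meaning fewer network spikes than DMSO.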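 Note: synchronized bursts across electrodes counted on days 5 7 9 12 and integrated as AUC.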 The method, boiled down:
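Rat cortical primary cultures on 48-well MEA (16 electrodes/well); continuous exposure DIV 0–12, full medium and treatment exchange DIV 5, 9. Readout: network spike count, AxIS adaptive detection, recordings DIV 5/7/9/12 collapsed to AUC; loss-of-signal fit, DMSO baseline.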

The nature of assay [7]: CCTE_Shafer_MEA_dev_network_spike_peak: CCTE's Neural Network Formation Assay for Mean Number of Electrodes in Network Spike, Shafer Lab (AID 2284049).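 For AC50: fitted for loss of signal meaning fewer electrodes in network spikes than DMSO.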 In outline: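 Network-spike peak electrode count from recordings on days 5, 7, 9 and 12 was combined as trapezoidal area under the curve. Rat cortical cultures were treated continuously from plating, with compound renewed at each feed (DIV 5, 9); fits versus DMSO.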

Assay [8] in a line: CCTE_Shafer_MEA_dev_spike_duration_mean: CCTE's Neural Network Formation Assay for Mean Spike Duration, Shafer Lab (AID 2284051).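 For AC50: potency for a decrease in mean network spike duration versus DMSO.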 The method, boiled down: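 Readout is the average length of network spikes, clustered firing across electrodes, summed over DIV 5, 7, 9 and 12 as area under the curve. Neurons from rat cortex developed networks on MEA plates under continuous 12-day exposure.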

Assay [9] can be described thus: CCTE_Shafer_MEA_dev_network_spike_duration_std: CCTE's Neural Network Formation Assay for Standard Deviation of Network Spike Duration, Shafer Lab (AID 2284052).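 Note: hits are decreases in network spike duration SD versus DMSO vehicle.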 The method, boiled down:
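Read-out is the trapezoidal area-under-the-curve across recordings made on days 5, 7, 9 and 12, fitted in the negative direction against DMSO baseline. Neurons were primary rat cortical cells treated from day 0, with treatment renewed at each feed.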

The nature of assay [10]: CCTE_Shafer_MEA_dev_per_network_spike_spike_number_mean: CCTE's Neural Network Formation Assay for Mean Number of Spikes in a Network Spike, Shafer Lab (AID 2284053).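 For AC50: fitted as decrease in spikes per network spike relative to DMSO.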 In outline: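 Continuous twelve-day exposure of developing rat cortical networks grown over 16 microelectrodes per well; spontaneous firing is captured at four time points, and the per-network-spike spike number is integrated over development by trapezoidal AUC.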

The nature of assay [11]: CCTE_Shafer_MEA_dev_per_network_spike_spike_percent: CCTE's Neural Network Formation Assay for Percent of Spikes in a Network Spike, Shafer Lab (AID 2284054). In outline: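 Read-out: percent of spikes falling in a 0.05 s window at network-spike peak, from spontaneous MEA recordings on days 5, 7, 9 and 12; trapezoidal AUC; loss of signal versus DMSO. Rat cortical cultures, compound present throughout.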

Assay [12] can be described thus: CCTE_Shafer_MEA_dev_LDH: CCTE's Lactate Dehydrogenase Assay for Cytotoxicity in the Neural Network Formation Assay, Shafer Lab (AID 2284068; active = hit-call score of the fitted dose curve at least 0.9, where 1 is the maximum;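 note: exposure for twelve days from plating with re-dosing on DIV 5 and 9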). The method, boiled down:
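Cytotoxicity companion to network-formation recordings: rat cortical neurons received compound over 12 days of development, re-dosed at DIV 5 and 9 feeds. Viability was inferred from LDH enzyme activity relative to DMSO.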

Assay [13] in a line: CCTE_Shafer_MEA_dev_mutual_information_norm: CCTE's Neural Network Formation Assay for Mutual Information Normalization, Shafer Lab (AID 2284091).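 For AC50: mutual information between electrodes summarised as area under curve across four recording days; potency is for a decrease in mutual information relative to DMSO.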 The method, boiled down: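 Neurons from rat cortex were seeded at 1.5 x 10^5 cells/well onto PEI-coated MEAs in a laminin drop, then exposed to compound from day 0 for twelve days. Network recordings on four days gave mutual information, summarised by AUC relative to DMSO.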

Assay [14] can be described thus: CCTE_Shafer_MEA_dev_correlation_coefficient_mean: CCTE's Neural Network Formation Assay for Mean Correlation Coefficient, Shafer Lab (AID 2284093).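 For AC50: well mean pairwise spike train correlation integrated as AUC over recording days 5 to 12; potency fitted for loss of correlation relative to DMSO vehicle wells.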 The method, boiled down:
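Read-out: well-mean correlation coefficient of spike trains between electrode pairs, collapsed over four recording days as trapezoidal area-under-the-curve. Developing rat cortical neuron networks grown on MEAs received test chemical continuously from plating.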

The test system of assay [15] is DIO2 (gene 1734). In words: CCTE_GLTED_hDIO2: CCTE's human Deiodinase 2 (DIO2) Inhibition Assay, Great Lakes Toxicology and Ecology Division (GLTED) Lab (AID 2284050; active = hit-call score of the fitted dose curve at least 0.9, where 1 is the maximum). The method, boiled down: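 Iodide released by human deiodinase 2 over 3 h with test chemical, measured spectrophotometrically via Sandell-Kolthoff cerium/arsenic reaction. Run n=3; inhibition referenced to DMSO.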

The test system of assay [16] is DIO3 (gene 1735). In words: CCTE_GLTED_hDIO3: CCTE's human Deiodinase 3 (DIO3) Inhibition Assay, Great Lakes Toxicology and Ecology Division (GLTED) Lab (AID 2284055; active = hit-call score of the fitted dose curve at least 0.9, where 1 is the maximum;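 note: potency is for inhibition seen as loss of released iodide signal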). The method, boiled down:
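Inhibition is read as reduced iodide release, measured spectrophotometrically by the Sandell-Kolthoff cerium/arsenic reaction. Adenovirus-expressed human DIO3 enzyme is exposed to chemical for 3 h, n=3 plates. Iodinated chemicals, nitrite, iron or thiocyanate may interfere.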

Assay [17] can be described thus: CCTE_Shafer_MEA_dev_AB: CCTE's Alamar Blue Assay for Cytotoxicity in the Neural Network Formation Assay, Shafer Lab (AID 2284083; active = hit-call score of the fitted dose curve at least 0.9, where 1 is the maximum;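 note: resazurin reduction fluorescence as viability of cultured neurons; twelve days of exposure from plating with re-dosing on DIV 5 and 9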). The method, boiled down:
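Fluorescent resazurin reduction serves as the viability read-out, with DMSO as negative control and baseline. Cells were primary rat cortical neurons grown on MEA plates and dosed from day 0 to day 12, treatment renewed on DIV 5 and 9.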
A general note: The colour change of resazurin is a common sign of viable cells or microbes.

Assay [18] is described as follows: CCTE_Mundy_HCI_hNP1_Pro_ResponderAvgInten: CCTE's Proliferation Assay in human neuroprogenitor cells, Mundy Lab (AID 2284224; active = hit-call score of the fitted dose curve at least 0.9, where 1 is the maximum;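 note: human neural progenitor cells hNP1 derived from WA09 embryonic stem cells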). The method, boiled down: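 Proliferation read as average intensity of BrdU-positive cells, imaged at 26.25 h post-dosing: chemical exposure started after 40–44 h culture, BrdU during final 4 h, paraformaldehyde fixation. Positive-direction fit relative to DMSO.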

Records with an inconclusive call do not appear. The source made the active and inactive calls. Rule for the calls, unless noted: active = hit-call score of the fitted dose curve at least 0.9, where 1 is the maximum; inactive = score below 0.9.

One may read the AC50 as the concentration giving half of the maximal activity seen.

As for `CNS(=O)(=O)C(F)(F)C(F)(F)C(F)(F)C(F)(F)C(F)(F)C(F)(F)C(F)(F)C(F)(F)F`, the compound was called inactive in [1], in assay [2], in assay [3], in assay [4], in assay [5] and in [6]. In addition, the outcome in assay [7], in assay [8], in assay [9], in assay [10], in assay [11] and in assay [12] was inactive. Moreover, the outcome in [13] and in assay [14] was inactive.

As to `OCC(O)CC(F)(F)C(F)(F)C(F)(F)C(F)(F)F` (stereo not drawn), the compound was called inactive in assay [1], in assay [2], in [3], in assay [4], in assay [5] and in assay [6]. Also, the compound was classed as inactive in assay [7], in [8], in assay [9], in [10], in assay [11] and in [13]. Moreover, the outcome in assay [14] was inactive.

For `CCCCCCCC/C=C\CCCCCCCC(=O)N(C)CC(=O)O`, the AC50 was 55.6 µM (active) in assay [15] and 22 µM (active) in assay [16].

As to `C=CC(=O)OCC(F)(F)C(F)(F)C(F)(F)COC(=O)C=C`, the AC50 in assay [1] was 1.52 µM (active); in assay [3] it was 3.86 µM (active); in assay [4], 8.65 µM (active); in [6], 1.18 µM (active); in [7], 4.61 µM (active); in assay [15], 26.3 µM (active). In addition, the AC50 in assay [8] is 5.18 µM (active); in assay [10], 4.72 µM (active); in assay [11] it was 4.56 µM (active); in assay [16] it was 45.1 µM (active); in assay [12] it was 5.84 µM (active); in [17] it was 7.96 µM (active). For the same compound, the AC50 is 1.73 µM (active) in [13] and 8.13 µM (active) in assay [14]. Also, the compound was called inactive in [2], in assay [5], in [9] and in assay [18].

As for `C=C(C)C(=O)OCC(F)(F)C(F)(F)C(F)(F)C(F)F`, the AC50 is 34 µM (active) in assay [15] and 14.2 µM (active) in assay [16].

Consider `CCCCCCCCCCCCCC[P+](CCCC)(CCCC)CCCC`, for which the AC50 in assay [15] is 17.1 µM (active); in [16], 3.56 µM (active).

For `OCCCC(F)(F)C(F)(F)C(F)(F)C(F)(F)C(F)(F)C(F)(F)C(F)(F)C(F)(F)F`, the compound was classed as inactive in [18].

On to `OC(O)C(F)(F)C(F)(F)F`, for which the call in assay [2], in [3], in [4], in [5], in assay [6] and in assay [7] was inactive. Besides, the call in assay [8], in [9], in [10], in assay [11], in assay [12] and in assay [13] was inactive. In addition, in assay [14], the outcome was inactive.

Consider `NC(=O)C(F)(F)C(F)(F)C(F)(F)F`, for which the result in assay [2], in assay [3], in [4], in assay [5], in assay [6] and in assay [7] was inactive. In addition, the compound was classed as inactive in [8], in assay [9], in assay [10], in [11], in assay [12] and in assay [13]. Also, the call in [14] was inactive.

These data come from PubChem BioAssay (EPA / NIEHS).
